In the library only some 18% were active in any assay of this set; here they are far more common.
CtBP-E1A inh – CtBP/E1A binding inhibition; hit rate 0.49% among 340,000; activity change, % (concentration not given with the values); AlphaScreen GST-E1A/His-CtBP binding, 1536-well; hits give low values; in the data active = activity change below about -65%; inconclusive = mostly about -30% to -63%
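GST-E1A and His-tagged CtBP (125 nM each as 5X stock) were preincubated with pin-transferred compound for 2 h at 37 °C in the dark, then glutathione donor and nickel acceptor beads were added for 1 h before AlphaScreen reading.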
TDP1 inh – inhibitors of human tyrosyl-DNA phosphodiesterase TDP1 | recombinant TDP1, AlphaScreen DNA substrate cleavage | Potency, µM (top dose mostly 130 µM), actives largely listed as inhibitors | hit rate 0.28% among 350,000; note: nearly all actives have a fitted effect of over 40% in size
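Enzyme-compound mixtures sat 15 min at room temperature, followed by a 5 min reaction with 15 nM final substrate and 10 min with AlphaScreen beads. Recombinant human Tdp1 was used at 1 nM final.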
TDP1 cell noCPT – qHTS for Inhibitors of human tyrosyl-DNA phosphodiesterase 1 (TDP1): qHTS in cells in absence of CPT; Potency, µM (doses to about 46.2 µM), most hits filed as inhibitors; DT40 Tdp1-/- hTDP1 cells, no CPT, ATP luminescence, 48 h; hit rate 15% among 420,000; AID 686978, 2013; note: nearly all actives have a fitted effect of over 55% in size
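No-CPT arm: Tdp1-/-;hTDP1 DT40 cells (400/well) plus compounds, incubated ≥48 hr at 37 °C. Readout CellTiter-Glo luminescence.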
IL-1B inflam inh – inflammasome signaling inhibition, IL-1 beta readout; AID 743279; THP-1 LPS/ATP IL-1B secretion, AlphaLISA, 16 h; hits give low values; activity change, % at 57.5 µM; hit rate 4.7% among 360,000; in the data active = activity change below about -50%; inconclusive = mostly about -30% to -49%
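THP-1 cells pretreated 1 hr with compounds (up to 57.5 uM final), then stimulated with LPS (250 ng/mL final) plus ATP (1.25 mM final); secreted IL-1B measured by AlphaLISA after 16 hr, decreased signal indicating inhibition.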
Six1-Eya2 blk – Six1/Eya2 interaction inhibition; Q15475+O00167; AlphaScreen GST-Six1/His-Eya2 binding, biochemical; hits give low values; activity change, % (concentration not given with the values); hit rate 0.56% among 360,000; in the data active = activity change below about -65%; inconclusive = mostly about -30% to -63%
Target sequence (O00167 whole entry, looked up): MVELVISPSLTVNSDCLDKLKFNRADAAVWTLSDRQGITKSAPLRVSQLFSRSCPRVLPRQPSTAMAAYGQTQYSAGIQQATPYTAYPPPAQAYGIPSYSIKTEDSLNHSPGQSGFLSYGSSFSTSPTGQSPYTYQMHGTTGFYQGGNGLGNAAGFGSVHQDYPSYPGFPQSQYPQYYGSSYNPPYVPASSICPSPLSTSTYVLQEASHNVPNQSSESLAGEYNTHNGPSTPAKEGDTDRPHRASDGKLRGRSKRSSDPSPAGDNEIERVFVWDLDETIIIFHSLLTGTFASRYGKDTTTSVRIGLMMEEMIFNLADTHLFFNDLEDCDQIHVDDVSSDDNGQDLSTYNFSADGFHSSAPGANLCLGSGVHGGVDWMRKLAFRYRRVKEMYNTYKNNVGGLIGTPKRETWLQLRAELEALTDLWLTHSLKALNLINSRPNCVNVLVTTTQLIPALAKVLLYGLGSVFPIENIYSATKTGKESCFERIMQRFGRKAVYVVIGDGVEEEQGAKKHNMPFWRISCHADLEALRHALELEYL
Target sequence (Q15475 whole entry, looked up): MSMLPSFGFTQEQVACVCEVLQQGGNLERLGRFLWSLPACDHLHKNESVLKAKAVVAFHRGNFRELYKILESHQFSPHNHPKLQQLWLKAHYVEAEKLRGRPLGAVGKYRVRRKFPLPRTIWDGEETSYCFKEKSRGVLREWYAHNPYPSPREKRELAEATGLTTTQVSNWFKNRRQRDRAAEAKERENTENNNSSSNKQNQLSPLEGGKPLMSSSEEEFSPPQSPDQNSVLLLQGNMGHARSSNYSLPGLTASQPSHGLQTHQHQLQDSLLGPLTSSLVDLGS
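AlphaScreen luminescence read after one hour at 37 °C in darkness. Pin-transferred compounds met GST-Six1 and His-Eya2 protein (5X stock 250 nM/500 nM) plus glutathione donor and Ni-chelate acceptor beads (5X, 50 ug/mL).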
TDP1 cell CPT – growth inhibition of DT40 Tdp1-/-;hTDP1 cells with camptothecin (screen for TDP1 inhibitors); chicken DT40 Tdp1-/-;hTDP1 cells + 20 nM CPT, ATP luminescence, 48 h; Potency, µM (doses to about 46.2 µM), most hits filed as inhibitors; hit rate 12% among 420,000; note: nearly all actives have a fitted effect of over 55% in size
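Cell growth measured by CellTiter-Glo luminescence after a minimum 48 h, 37 C compound exposure with 20 nM CPT in Tdp1-knockout DT40 cells stably expressing hTDP1, seeded 400/well; qHTS titration format.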
A number is an active result; n = inactive; u = inconclusive; x = no result given; [ ] = remark or other dose. Unless noted, calls come from the whole dose curve; as a rule, active = well fitted curve in the direction sought with a large enough effect; inconclusive = small, poorly fitted or top-dose-only effect, or another doubt; inactive = no such curve, though single readings can be large; an effect the other way counts as inactive or inconclusive.

SMILES	CtBP-E1A inh	TDP1 inh	TDP1 cell noCPT	IL-1B inflam inh	Six1-Eya2 blk	TDP1 cell CPT
COc1ccc(C(C)(O)c2nc(-c3ccccc3C)cs2)cc1 (stereo unspecified)	n	x	5.8µM	n	n	6.5µM
COCCNC(=O)C1(C)Cc2c(-c3cccc(C(N)=O)c3)ccnc2O1 (stereo unspecified)	n	x	n	n	n	u
Cc1c(N=C2N=C(NC(=O)Nc3ccc(Cl)cc3)c3ccccc32)c(=O)n(-c2ccccc2)n1C	n	n	23µM	n	n	18µM
CCC(C)(C)n1nnnc1CN1CCN(C(c2ccccc2)c2ccccc2)CC1	n	n	20.6µM	n	n	u
COc1cc(OC)cc(-c2c(-c3cccs3)c3cc(-c4cc(OC)c(OC)c(OC)c4)ccc3n2C)c1	n	n	n	n	n	u
COc1cccc(-c2nc(C(=O)NCCCN3CCOCC3)cc3c2[nH]c2ccccc23)c1	n	x	8.2µM	-64	n	9.2µM
COC(=O)c1cnn(-c2ccc(C(=O)Nc3cc(OC)c(OC)c(OC)c3)cc2)c1N	x	n	u	x	x	u
CC(C)(C)c1ccc(C(=O)Nc2ccc(S(N)(=O)=O)cc2)cc1	n	n	u	-76	n	u
CCOc1nc(N2CCOCC2)nc(N2CCOCC2)n1	n	n	u	n	n	n
COc1ccccc1NC(=O)CN1CCN(CC(=O)Nc2ccc(OCc3ccccc3)cc2)CC1	n	n	16µM	u	n	u
COc1ccc2nc(SCC(=O)N3CCCCCC3)c(C#N)cc2c1	n	n	16µM	u	n	u
N#CC(C#N)=Cc1ccc(NC(=O)c2ccc(Br)cc2)cc1	n	x	16µM	u	n	21µM
C=CCOc1c(Br)cc(CNc2ccc(NC(=O)C(C)C)c(OC)c2)cc1OCC	n	n	16µM	n	n	21µM
O=[N+]([O-])c1cccc(/C=N/Nc2nc(NCc3ccccc3)nc(N3CCOCC3)n2)c1	n	n	u	n	n	15µM
CC(C)(C(N)=O)N1CCN(c2ncc(C(F)(F)F)cc2Cl)CC1	n	n	14.6µM	n	n	14.6µM
Cc1ccc(-n2nc(C)c3c(C)c(CCC(=O)NCc4ccc(Cl)cc4)c(C)nc32)cc1	x	n	u	x	x	u
CN1CCN(CCCNC(=O)Cn2ncc3c4ccccc4n(C)c3c2=O)CC1	n	n	n	n	n	n
COc1cccc(S(=O)(=O)N(C)C[C@H]2OCc3cn(nn3)CCCC(=O)N([C@H](C)CO)C[C@@H]2C)c1	n	x	n	n	n	n
COc1cc(OC)c(OC)cc1/C=N/NC(=O)c1ccc(=O)n(C)c1	n	n	n	n	n	n
COc1ccc(-c2cc(C(=O)NCC3CCCCC3)[nH]n2)c(C)c1	n	x	u	n	n	u
COc1ccc(C(=O)/C=C/c2ccc(OC)c(O)c2)c(F)c1	n	n	16.4µM	-103.9	n	u
CC(C)c1ccc(NC(=O)C2(C)Cc3c(-c4ccc(C(N)=O)cc4)ccnc3O2)cc1 (stereo unspecified)	n	x	16µM	n	n	16µM
Cc1ccc2nc(SC(C(=O)c3ccccc3)c3ccccc3)nc(C)c2c1 (stereo unspecified)	n	n	15µM	n	n	u
COc1ccccc1N(CC(=O)NC1CCCC1)S(=O)(=O)c1ccc(C)cc1	n	n	n	n	n	n
CC(=O)CC1c2cc(F)ccc2C=C(c2ccsc2)N1c1ccc(C#CC2(O)CCCCC2)cc1 (stereo unspecified)	n	x	23µM	n	n	u
SMILES	CtBP-E1A inh	TDP1 inh	TDP1 cell noCPT	IL-1B inflam inh	Six1-Eya2 blk	TDP1 cell CPT
CCc1ccccc1N(C)C(=O)c1cnc(N2CCOCC2)c2ccccc12	x	n	n	x	x	u
COC(=O)C(=Cc1ccccc1[N+](=O)[O-])C(=O)OC	x	n	11.6µM	-65.5	n	8.2µM
CCN(C[C@H]1N[C@@](Cc2ccccc2)(C(=O)OC)[C@H]2C(=O)N(Cc3ccccc3)C(=O)[C@@H]12)C(=O)Nc1ccc(Cl)cc1	n	n	18µM	n	n	u
CN(c1cccc(NC(=O)Cc2ccccc2)c1)S(C)(=O)=O	n	n	u	n	n	n
CC1(C)C2CC=C(/C=N/NC(=O)c3ccc(O)cc3)C1C2 (stereo unspecified)	n	n	n	-54	n	n
CCCCCc1nnc(NS(C)(=O)=O)s1	n	n	n	n	n	n
CN(C)c1ccc(S(=O)(=O)N2CCCCC2)cc1NC(=O)CN1C(=O)NC(C)(c2ccccc2)C1=O (stereo unspecified)	n	x	n	n	n	n
COc1ccc(-n2cnc3cc(C(=O)NCC4CCCO4)ccc32)cc1 (stereo unspecified)	n	n	n	n	n	n
CC(C)S(=O)(=O)c1csc(NC(=O)Nc2cccc([N+](=O)[O-])c2)c1Cl	x	n	14.6µM	n	n	16.4µM
COC(=O)CSC1=NS(=O)(=O)c2ccccc21	n	n	2.3µM	u	n	1.5µM
Nc1nc2ccc(Cl)cc2cc1C(=O)NCCc1ccc(O)cc1	n	x	18µM	n	n	u
CC(=O)OCCCN(C)CC/C=C1/c2ccccc2CSc2ccccc21	n	x	u	-70	n	u
Cc1ccc(NC(=O)c2ccc(NCCc3ccccc3)c([N+](=O)[O-])c2)cc1F	n	n	u	n	n	u
O=C(Nc1cc(C(F)(F)F)ccc1N1CCOCC1)c1cn2ccccc2n1	n	n	n	n	n	n
COC(=O)C(NC(=O)c1ccccc1)c1ccccc1 (stereo unspecified)	n	n	n	n	n	n
Cc1ccccc1NC(=O)CSc1nc2ncc(Cl)cc2[nH]1	n	n	n	n	n	n
CC(C)Cc1ccc(C(C)C(=O)Nc2ccc(O)cc2)cc1 (stereo unspecified)	x	n	13µM	n	n	23.1µM
Cn1c2c(c3cnc4cc(Cl)ccc4c31)CN(Cc1ccc(Cl)cc1)CC2	x	n	7.1µM	x	x	7.9µM
COc1ccc(-c2cc(C(F)(F)F)nc(N3CCOCC3)n2)cc1OC	n	n	10µM	n	n	u
Cc1sc2ncnc(N3CCN(c4ncccn4)CC3)c2c1C	n	n	u	u	n	23µM
CC1CN(c2ncnc3c2c(-c2ccccc2)cn3-c2ccc(F)cc2)CC(C)O1 (stereo unspecified)	n	n	9.2µM	u	n	16µM
CCOc1ccccc1N1CCN(Cc2cc3c(cc2[N+](=O)[O-])OCO3)CC1	n	x	u	n	n	u
Cc1ccccc1C(=O)O[C@H]1[C@H](Cc2ccccc2)NS(=O)(=O)[C@H]2CC3C=C[C@]12O3	n	n	20µM	n	n	u

Compound activity: PubChem, National Center for Advancing Translational Sciences (NCATS)
